Laboratory results published in PubChem BioAssay AID1159580 (chemical genetic matrix, 2015).
Values joined by “and” are separate entries in the source; they are usually repeats but may differ in a detail not shown here. Equal entries are not always repeated. Among all 5,500 compounds or so, about 2,000 (36%) were called active. Another 18% or so got no clear call; they are omitted. Cut-off read from the data, not from the text of the source: active = normalized growth mostly below about 0.91 (no sharp cut-off); inconclusive = no clear call, values can overlap the other calls; inactive = mostly above about 0.92. Some of the results follow.

Experiment: chemical genetic growth profiling, strain panel (AID 1159580);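 note: tested at 20 µM; growth read once vehicle control cultures reached saturation at 30 °C; 1 = growth at the plate median or of vehicle wells; lower values mean less growth of the strain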
Conditions: S. cerevisiae deletion strains, growth OD
[1] = locus YDL101C, strain DUN1, stronger effect = lower value
[2] = locus YHR030C, strain SLT2, stronger effect = lower value
[3] = locus YHR079C, strain IRE1, stronger effect = lower value
[4] = locus YJL095W, strain BCK1, stronger effect = lower value
[5] = locus YJR066W, strain TOR1, stronger effect = lower value
[6] = locus YLR113W, strain HOG1, stronger effect = lower value
[7] = locus YNL183C, strain NPR1, stronger effect = lower value
[8] = locus YOR061W, strain CKA2, stronger effect = lower value
[9] = locus YOR231W, strain MKK1, stronger effect = lower value
[10] = locus YPL256C, strain CLN2, stronger effect = lower value

Measured: normalized growth

NC(=NC(=O)c1ccc(Cl)cc1)c1cccs1
active: [6] 0.607 | [10] 0.67
inactive: locus YAR019C, strain CDC15, stronger effect = lower value 0.944 | locus YBL105C, strain PKC1, stronger effect = lower value 0.964 | locus YBR135W, strain CKS1, stronger effect = lower value 0.95 | locus YBR136W, strain MEC1, stronger effect = lower value 0.949 | locus YBR160W, strain CDC28, stronger effect = lower value 0.951 | locus YDL017W, strain CDC7, stronger effect = lower value 0.964 | locus YDL028C, strain MPS1, stronger effect = lower value 0.933 | [1] 0.969 | locus YDL108W, strain KIN28, stronger effect = lower value 0.946 | locus YDL132W, strain cdc53, stronger effect = lower value 0.951 | locus YDL214C, strain PRR2, stronger effect = lower value 0.8 | locus YDR052C, strain DBF4, stronger effect = lower value 0.96 | locus YDR054C, strain cdc34, stronger effect = lower value 0.951 | locus YDR226W, strain ADK1, stronger effect = lower value 0.951 | locus YDR477W, strain SNF1, stronger effect = lower value 0.828 | locus YER123W, strain YCK3, stronger effect = lower value 0.81 | locus YER133W, strain GLC7, stronger effect = lower value 0.775 | locus YFL009W, strain cdc4, stronger effect = lower value 0.954 | locus YFL029C, strain CAK1, stronger effect = lower value 0.949 | locus YFR003C, strain YPI1, stronger effect = lower value 0.959 | locus YFR019W, strain FAB1, stronger effect = lower value 0.938 | locus YFR028C, strain CDC14, stronger effect = lower value 0.948 | locus YGR040W, strain KSS1, stronger effect = lower value 0.833 | locus YGR052W, strain FMP48, stronger effect = lower value 0.794 | locus YGR092W, strain DBF2, stronger effect = lower value 0.533 | [2] 0.902 | [3] 0.698 | locus YHR082C, strain KSP1, stronger effect = lower value 0.934 | locus YHR205W, strain SCH9, stronger effect = lower value 0.798 | locus YIL147C, strain SLN1, stronger effect = lower value 0.956 | [4] 0.795 | locus YJL128C, strain PBS2, stronger effect = lower value 0.921 | locus YJL157C, strain FAR1, stronger effect = lower value 0.833 | locus YJR016C, strain ILV3, stronger effect = lower value 0.957 | locus YJR066W, strain TOR1 (second series), stronger effect = lower value 0.904 | [5] 0.884 | locus YKL048C, strain ELM1, stronger effect = lower value 0.901 | locus YKL067W, strain YNK1, stronger effect = lower value 0.824 | locus YKL101W, strain HSL1, stronger effect = lower value 0.877 | locus YKL193C, strain SDS22, stronger effect = lower value 0.942 | locus YKL203C, strain TOR2, stronger effect = lower value 0.9 | locus YLR133W, strain CKI1, stronger effect = lower value 0.83 | locus YLR403W, strain SFP1, stronger effect = lower value 0.789 | locus YML070W, strain DAK1, stronger effect = lower value 0.774 | locus YMR001C, strain CDC5, stronger effect = lower value 0.948 | locus YMR205C, strain PFK2 (second series), stronger effect = lower value 0.836 | locus YMR277W, strain FCP1, stronger effect = lower value 0.942 | locus YNL006W, strain LST8, stronger effect = lower value 0.97 | locus YNL020C, strain ARK1, stronger effect = lower value 0.821 | locus YNL161W, strain CBK1, stronger effect = lower value 0.95 | [7] 0.721 | locus YNL207W, strain RIO2, stronger effect = lower value 0.949 | locus YNL222W, strain SSU72, stronger effect = lower value 0.957 | locus YNL307C, strain MCK1 (second series), stronger effect = lower value 0.82 | locus YOL078W, strain AVO1, stronger effect = lower value 0.944 | locus YOL136C, strain PFK27, stronger effect = lower value 0.774 | [8] 0.82 | locus YOR119C, strain RIO1, stronger effect = lower value 0.834 | [9] 0.734 | locus YOR329C, strain SCD5, stronger effect = lower value 0.949 | locus YPL031C, strain PHO85, stronger effect = lower value 0.8 | locus YPL153C, strain RAD53, stronger effect = lower value 0.844 | locus YPL204W, strain HRR25, stronger effect = lower value 0.806 | locus YPL209C, strain IPL1, stronger effect = lower value 0.955 | locus YPR025C, strain CCL1, stronger effect = lower value 0.953 | locus YPR106W, strain ISR1, stronger effect = lower value 0.932 | locus YPR111W, strain DBF20, stronger effect = lower value 0.915 | strain NNK1, stronger effect = lower value 0.932 | strain TSCII, stronger effect = lower value 0.939

O=C(O)CCCCCCCCCCCCC1C=CCC1 (stereo not given)
active: locus YBR021W, strain FUR4, stronger effect = lower value 0.186 | locus YDL074C, strain BRE1, stronger effect = lower value 0.653 | locus YDL192W, strain arf1, stronger effect = lower value 0.82 | locus YDR101C, strain arx1, stronger effect = lower value 0.883 | locus YDR502C, strain sam2, stronger effect = lower value 0.917 | locus YER155C, strain BEM2, stronger effect = lower value 0.745 | locus YGL086W, strain mad1, stronger effect = lower value 0.853 | locus YGL248W, strain PDE1, stronger effect = lower value 0.865 | locus YHR129C, strain ARP1, stronger effect = lower value 0.885 | locus YIL066C, strain RNR3, stronger effect = lower value 0.841 | locus YIL073C, strain SPO22, stronger effect = lower value 0.604 | locus YKL190W, strain CNB1, stronger effect = lower value 0.761 | locus YKR001C, strain vps1, stronger effect = lower value 0.337 | locus YLR039C, strain RIC1, stronger effect = lower value 0.422 | locus YLR262C, strain YPT6, stronger effect = lower value 0.476 | locus YLR268W, strain sec22, stronger effect = lower value 0.812 | locus YLR330W, strain CHS5, stronger effect = lower value 0.822 | locus YLR418C, strain cdc73, stronger effect = lower value 0.632 | locus YMR223W, strain ubp8, stronger effect = lower value 0.871 | locus YNL153C, strain GIM3, stronger effect = lower value 0.808 | locus YNL233W, strain BNI4, stronger effect = lower value 0.652 | locus YNL307C, strain MCK1, stronger effect = lower value 0.585 | locus YOL147C, strain pex11, stronger effect = lower value 0.871 | locus YOR144C, strain elg1, stronger effect = lower value 0.901 | locus YOR184W, strain ser1, stronger effect = lower value 0.726
inactive: locus YBR229C, strain ROT2, stronger effect = lower value 1.01 | locus YCL029C, strain bik1, stronger effect = lower value 0.939 | locus YDL035C, strain GPR1, stronger effect = lower value 0.87 | [1] 0.958 | locus YDL134C, strain PPH21, stronger effect = lower value 0.93 | locus YDL185W, strain tfp1, stronger effect = lower value 1.01 | locus YDR162C, strain NBP2, stronger effect = lower value 0.911 | locus YDR318W, strain mcm21, stronger effect = lower value 0.946 | locus YDR388W, stronger effect = lower value 0.976 | locus YEL061C, strain CIN8, stronger effect = lower value 0.971 | locus YER110C, stronger effect = lower value 1.01 | locus YER167W, strain BCK2, stronger effect = lower value 1.01 | locus YGL078C, strain dbp3, stronger effect = lower value 0.973 | locus YGR135W, strain pre9, stronger effect = lower value 0.953 | locus YGR252W, strain gcn5, stronger effect = lower value 0.78 | locus YHR079C, strain IRE1 (second series), stronger effect = lower value 0.98 | [3] 0.935 | locus YHR094C, strain hxt1, stronger effect = lower value 1 | locus YHR200W, strain rpn10, stronger effect = lower value 1 | locus YIL125W, strain kgd1, stronger effect = lower value 0.99 | locus YIR030C, strain dcg1, stronger effect = lower value 0.998 | locus YJL134W, strain LCB3, stronger effect = lower value 1.02 | locus YJL168C, strain set2, stronger effect = lower value 0.999 | locus YJL187C, strain SWE1 (second series), stronger effect = lower value 0.867 | locus YJR043C, strain POL32, stronger effect = lower value 0.919 | [5] 0.931 | locus YJR075W, strain HOC1, stronger effect = lower value 0.967 | locus YKL009W, strain mrt4, stronger effect = lower value 0.972 | locus YKL068W, stronger effect = lower value 1.01 | locus YKL085W, strain MDH1 (second series), stronger effect = lower value 1.01 | locus YKL085W, strain MDH1, stronger effect = lower value 1.01 | locus YLR058C, strain SHM2, stronger effect = lower value 0.902 | locus YLR102C, strain apc9, stronger effect = lower value 0.998 | [6] 0.995 | locus YLR342W, strain FKS1 (second series), stronger effect = lower value 0.854 | locus YLR371W, strain rom2, stronger effect = lower value 0.992 | locus YML016C, strain PPZ1, stronger effect = lower value 1.03 | locus YML032C, strain rad52, stronger effect = lower value 0.977 | locus YML124C, strain tub3, stronger effect = lower value 0.998 | locus YMR078C, strain ctf18, stronger effect = lower value 1.01 | locus YMR263W, strain SAP30, stronger effect = lower value 0.915 | locus YMR307W, strain GAS1, stronger effect = lower value 1.13 | locus YNL067W, strain RPL9B, stronger effect = lower value 0.933 | [7] 0.903 | locus YNL250W, strain rad50, stronger effect = lower value 1.02 | locus YNL271C, strain bni1, stronger effect = lower value 0.976 | locus YNL298W, strain CLA4, stronger effect = lower value 0.944 | locus YNR052C, strain pop2, stronger effect = lower value 0.988 | locus YOL006C, strain TOP1, stronger effect = lower value 0.764 | locus YOL012C, strain htz1 0.57 | [8] 0.987 | locus YOR069W, strain VPS5, stronger effect = lower value 0.956 | locus YOR136W, strain idh2, stronger effect = lower value 0.976 | [9] 0.954 | locus YOR316C, strain cot1, stronger effect = lower value 0.999 | [10] 1.04 | locus YPR119W, strain clb2, stronger effect = lower value 0.993 | locus YPR141C, strain kar3, stronger effect = lower value 1.01 | locus YPR163C, strain tif3, stronger effect = lower value 0.921 | locus YPR167C, strain met16, stronger effect = lower value 0.989 | strain wtn01, stronger effect = lower value 0.908
0.542 (active) and 0.952 (inactive): [4]
0.311 (active) and 0.959 (inactive): [2]

CC/C=C\C/C=C\C/C=C\C/C=C\C/C=C\CCCC(=O)OCC
inactive: [2] 0.979 | [3] 0.924 | [4] 0.945 | [5] 0.94 | [6] 0.902 | [7] 0.927 | [9] 0.949 | [10] 0.897

O=C(O)CCCO
inactive: [2] 1.05 | [3] 1.05 | [4] 1.01 | [5] 0.976 | [6] 1.02 | [7] 0.983 | [9] 1.02 | [10] 1.01
